Experimental findings from PubChem BioAssay AID1852 (Sanford-Burnham Center for Chemical Genomics, 2009) are described below.

Hit rate of the full screen: of about 2,500 compounds, about 1,100 (44%) were called active. So high a share suggests a set chosen from earlier hits. The list shows a part of the results. A number with no mark means an inactive call.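 How the source made its calls: active means inhibition above 50% at 4 µM in the single-point screen; inactive means inhibition of 50% or less.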

A short description of the experiment: blockers of TNF-a NF-kB luciferase induction – cell-based, HEK293T NF-kB-Luc, luminescence, selectivity assay for NOD1/NOD2 signaling inhibitor project, primary screen (AID 1852). The note with it: TNF-a induced, 14 h, at 4 µM, active compounds read high.
Consider `CCOc1ccc(-c2csc3ncn(-c4ccc(OC)cc4)c(=O)c23)cc1`, for which the inhibition is 44%.

With `COc1cc(/C=C2\SC(N3CCC(C)CC3)=NC2=O)ccc1O`, the inhibition was 1.4%.

In the case of `Cc1ccccc1CN1CCc2c(OCC(=O)N3CCCc4ccccc43)cccc2C1=O`, the inhibition is 48.2%.

Regarding `CN(C)S(=O)(=O)c1cc(NC(=O)CSc2nn(-c3ccc(Cl)cc3)c(=S)s2)ccc1Cl`, the inhibition was -20.5%.

As to `Cc1cccc(CSc2cccc3cccnc23)c1`, the inhibition is 104% (active).

`CCn1c(SCC(=O)N2CCC(C)CC2)nc2c(c1=O)SCC2`: the inhibition was 1.5%.

For the molecule `Clc1ccc(Nc2ncnc3ccc(Br)cc23)cc1`, the inhibition was 49.1%.

In the case of `c1csc(Cc2nn3c(-c4ccncc4)nnc3s2)c1`, the inhibition is 42.2%.

As for `CCOc1cc(/C=C2\CN(CC)C/C(=C\c3ccc(O)c(OCC)c3)C2=O)ccc1O`, the inhibition was 96.7% (active).

Consider `Cc1ccc(S(=O)(=O)c2ncccc2[N+](=O)[O-])cc1`, for which the inhibition was 52.6% (active).

As for `COc1ccc2c(c1)c(=O)oc1c(C)c(OCc3ccc(C(=O)O)cc3)ccc12`, the inhibition is 34.1%.

Turning to `Cc1cccc(Nc2nc(N)nc(CCl)n2)c1`, the inhibition is 25.3%.

For the molecule `Cc1cc(N/N=C/c2ccccc2[N+](=O)[O-])nc(-n2nc(C)cc2C)n1`, the inhibition was 1.1%.

As to `COc1cc(/C=C2\C(=N)N3N=C(S(C)(=O)=O)SC3=NC2=O)ccc1OCCOc1ccccc1C`, the inhibition was -26.4%.

Regarding `CC(C)Cc1ccc(S(=O)(=O)Nc2ccccn2)cc1`, the inhibition is 15.7%.

For the molecule `Cc1ccc(C(C)C)c(OCc2ccc(-c3nnco3)cc2)c1`, the inhibition is 12.4%.

Consider `N#C/C(=C(/O)COC(=O)CSc1ccc(Cl)cc1)c1nc2ccccc2[nH]1`, for which the inhibition is 93.2% (active).

For `CC(C)(C)c1ccc(-n2ncc3c2CCCC3NC(=O)C2(C(N)=O)CC2)cc1` (configuration not stated), the inhibition was 61.3% (active).

`Cn1nccc1C(=O)N/N=C/c1c(O)ccc2ccccc12`: the inhibition was 66.6% (active).

In the case of `O=C(c1ccccc1)c1nn(-c2ccc(Cl)cc2)c(=O)cc1C(F)(F)F`, the inhibition is 54.8% (active).

In the case of `O=C(N/N=C/c1ccc([N+](=O)[O-])o1)c1ccccc1-n1cccc1`, the inhibition was 45.7%.

Turning to `COc1cccc(C(NC(C)=O)c2ccc3cccnc3c2O)c1` (configuration not stated), the inhibition was 57.3% (active).

As for `Cn1cc([N+](=O)[O-])c(C(=O)Nc2nc(-c3ccc(Cl)cc3)cs2)n1`, the inhibition was 43.8%.

For `Cc1ccc(NC2=C(Cl)C(=O)c3ccccc3C2=O)cc1`, the inhibition is -26.5%.

For the molecule `CC(Sc1nnc2c(n1)[nH]c1ccccc12)C(=O)N(C)C1CCCCC1` (configuration not stated), the inhibition was 32.3%.

For the molecule `Brc1ccc2ncnc(NCc3ccco3)c2c1`, the inhibition is 60.4% (active).

With `Cc1cc(C)c(C)c(S(=O)(=O)N2CCN(c3ncnc4sc(C)c(C)c34)CC2)c1C`, the inhibition is 75.3% (active).

For `CCOC(=O)c1cc(-c2ccccc2)sc1NC(=O)c1cc(OC)c(OC)c(OC)c1`, the inhibition is -26.7%.

On to `CN(C)S(=O)(=O)c1cccc(NC(=O)c2ccc(COc3ccccc3)cc2)c1`, for which the inhibition is 80.7% (active).

On to `Cc1cc(C(=O)CCl)c(C)n1CCc1ccc(F)cc1`, for which the inhibition is 55.6% (active).

For `Cc1nc2ccc(NS(=O)(=O)c3c(C)c(C)cc(C)c3C)cc2s1`, the inhibition is 61.8% (active).

As for `COc1ccc(-c2c(C(F)(F)F)[nH]n3c(=O)cc(-c4ccccc4)nc23)cc1`, the inhibition was 55.7% (active).

Take `CC(Nc1ncnc2ccccc12)c1ccccc1` (configuration not stated): the inhibition was 83.3% (active).

As for `CCOC(=O)N1CCN(C(=O)c2ccc([N+](=O)[O-])cc2Cl)CC1`, the inhibition was 43%.

Regarding `O=C(NCCCSc1ccccc1)c1cc(Cl)ccc1O`, the inhibition is 80.1% (active).

Regarding `Oc1cc2c(cc1C(c1ccc(Cl)c(Cl)c1)N1CCCC1)OCO2` (configuration not stated), the inhibition is -22.5%.

For `COc1ccccc1-c1cc(C(F)(F)F)nc(S(=O)(=O)CCCC(=O)Nc2cccnc2Cl)n1`, the inhibition was 37.1%.

Consider `CCOc1ccc(NC(=O)Nc2ccc3c(c2)N(C)C(=O)CS3)cc1`, for which the inhibition was 14.3%.

For the molecule `CCSc1nc2c(c(=O)[nH]c(=O)n2C)n1C/C=C(/C)Cl`, the inhibition is 11.6%.

On to `CCc1ccc(C(=O)Nc2nc3ccccc3[nH]2)cc1`, for which the inhibition is 103% (active).

Turning to `O=C(Nc1nc(-c2cc(F)ccc2F)cs1)c1ccccn1`, the inhibition was 91.2% (active).

With `Cc1nc(N)c(C#N)c(-c2cccnc2)c1-c1ccccc1`, the inhibition is 98.5% (active).

On to `O=C(NCCc1ccccc1)c1ccc2c(c1)OCCCO2`, for which the inhibition was 100% (active).

With `CCN(c1ccc(C)cc1)S(=O)(=O)c1nnc(NC(=O)c2ccco2)s1`, the inhibition was 10.4%.

In the case of `C=CC[n+]1c(-c2ccc(Cl)cc2Cl)csc1Nc1ccc(NC(C)=O)cc1`, the inhibition was 64% (active).

Take `Cc1nc(SCCC(=O)O)c2cc(-c3ccccc3)sc2n1`: the inhibition is 48.4%.

Take `CC(=O)c1ccc(NC(=O)c2noc3c2CCC3)cc1`: the inhibition was 35.4%.

Consider `CSc1nnc(NC(=O)c2nc(S(=O)(=O)Cc3ccc(C)cc3)ncc2Cl)s1`, for which the inhibition is 98.9% (active).

Turning to `O=C(CN1C(=O)c2ccccc2S1(=O)=O)N1CCc2ccccc21`, the inhibition was 70.7% (active).

For `COc1ccc(OC)c(-c2csc(NC(=O)C3=NNC(=O)CC3)n2)c1`, the inhibition was 37.1%.

As for `CCS(=O)(=O)C1=NN2C(=N)/C(=C\c3ccc(OCCOc4cccc(OC)c4)c(OC)c3)C(=O)N=C2S1`, the inhibition was -32.8%.

With `CCc1ccc(N(CC)c2ncnc3nc[nH]c23)cc1`, the inhibition is 82.5% (active).

With `CC(C)c1nc(SCC(=O)Nc2nc3c(s2)CCCC3)c2ccccc2n1`, the inhibition is -69.4%.

On to `COc1cc(/C=C/c2ccc3cccc(OC)c3n2)c(OC(C)=O)c([N+](=O)[O-])c1`, for which the inhibition was 9.5%.

As to `COc1ccccc1C(=O)NCc1ccc(-c2nc3ccccc3s2)cc1`, the inhibition was 14.3%.

For the molecule `CC1=C(/C=C/C(C)=N\NC(=O)c2ccncc2)C(C)(C)CCC1`, the inhibition was 3.5%.

Take `O=C(Nc1ccc(Oc2cccnc2)nc1)c1ccc(C(F)(F)F)cc1`: the inhibition is 42.6%.

By inhibition is commonly meant the relative decrease from the control value, in per cent.
